Active and inactive are the calls of the source.

Assay [1] has as its target Albumin (Bos taurus) (UniProt P02769). Kind of assay: compounds binding labelled BSA control protein – biochemical, small-molecule microarray, Alexa647 label, 635/667 nm fluorescence, artefact control for SMM control protein annotation, profiling panel (AID 1118).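 Note: score merges 667 nm emission intensity and signal-to-noise per printed compound spot.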 Conditions: BSA-A647 binding, fluorescence 635 nm, higher = more signal.
The nature of assay [2]: probe aXIP binding to arrayed compounds – biochemical, NeuroSMM set, 635/667 nm fluorescence, primary screen (AID 1119).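 Note: probe is the protein aXip251-270 applied at 1 µg/mL to compound-printed slides; binding of probe to printed compounds measured as 667 nm fluorescence plus signal to noise.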 The settings on record: small-molecule microarray, higher = more signal, called active from +8 up or from −8 down.
Assay [3] in a line: probe aNOTCH3 binding on compound microarray – biochemical, small-molecule microarray, 635/667 nm fluorescence, primary screen (AID 1120).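 Note: probe is a biotin-tagged antibody raised against NOTCH3 rather than NOTCH3 protein; score merges spot fluorescence near 667 nm with spot signal to noise.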 The settings on record: higher = more signal.
The nature of assay [4]: probe aNOTCH2 binding on compound microarray – biochemical, small-molecule microarray, 635/667 nm fluorescence, primary screen (AID 1121).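 Note: score merges feature fluorescence read at 667 nm with its signal to noise.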 Conditions: higher = more signal.
Assay [5] addresses Carbonic anhydrase 2 (Homo sapiens) (UniProt P00918). Briefly: compounds binding carbonic anhydrase 2 – biochemical, small-molecule microarray, Alexa647-labelled CAII, profiling panel (AID 1122). The settings on record: CAII-A647 binding fluorescence, higher = more signal.
Assay [6] is described as follows: COS7 lysate on small-molecule microarray, probe aHis, 635 nm (AID 1123).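 Note: z-score combines 667nm fluorescence intensity with signal-to-noise per printed compound spot.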 Conditions: COS7 cell lysate, fluorescence, higher = more signal.
Assay [7] in a line: probe aLAP1 signal on lysate-treated microarray – cell lysate, small-molecule microarray, COS7 lysate, primary screen (AID 1124).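 Note: lysate comes from COS7 cells expressing LAP1 and is applied at 0.3 µg/mL; score merges spot fluorescence near 667 nm with signal-to-noise over triplicate slides.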 Conditions: probe aLAP1, fluorescence, higher = more signal.
Assay [8] has as its system Sam68 (KHDRBS1). Briefly: compounds binding KHDRBS1 protein – biochemical, small-molecule microarray, 635 nm fluorescence, primary screen (AID 1125).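 Note: score merges 667 nm channel intensity with signal to noise over triplicate slides.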 Conditions: higher = more signal.
In assay [9] the test system is Chordin-like protein 2 (CHRDL2). Kind of assay: compounds binding chordin-like 2 – biochemical, small-molecule microarray, 635 nm fluorescence, primary screen (AID 1126).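 Note: printed compound slides probed with Chrdl2 protein at 4 µg/mL for 1 h at 4 C; score merges 667 nm emission intensity with signal to noise over three replicate slides.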 Conditions: fluorescence 635 nm, higher = more signal.
Assay [10] concerns the target Concanavalin-A (Canavalia ensiformis) (UniProt P02866). Kind of assay: compounds binding concanavalin A lectin – biochemical, small-molecule microarray, Alexa647 label, 635 nm, artefact control for SMM control protein annotation, primary screen (AID 1127).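 Note: z combines 667 nm emission intensity with signal-to-noise across three replicate slides.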 Conditions: ConA-A647 binding fluorescence, higher = more signal.
Assay [11] can be described thus: compounds binding Alexa647 anti-His antibody – biochemical, small-molecule microarray, 635 nm fluorescence, artefact control for SMM control protein annotation, primary screen (AID 1128).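 Note: score merges feature fluorescence with signal-to-noise for each printed compound spot.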 Conditions: higher = more signal.
Assay [12] deals with Human papillomavirus type 1a E7 protein (residues 1-88). Kind of assay: HPV1a E7 small-molecule binders, primary screen, biochemical, small-molecule microarray, residues 1-88, 635 nm (AID 1129). The settings on record: small-molecule microarray binding, fluorescence 635 nm; higher = more signal.
The target of assay [13] is Focal adhesion kinase 1 (Homo sapiens) (UniProt Q05397). Briefly: PTK2 protein binding on printed compound slides – biochemical, small-molecule microarray, 635/667 nm fluorescence, BSA, DTT, primary screen (AID 1130).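 Note: composite of spot emission at 667 nm and signal to noise over triplicate slides.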 The settings on record: 635 nm fluorescence, higher = more signal.
Sequence of Focal adhesion kinase 1 (Homo sapiens) (Q05397 whole entry, looked up): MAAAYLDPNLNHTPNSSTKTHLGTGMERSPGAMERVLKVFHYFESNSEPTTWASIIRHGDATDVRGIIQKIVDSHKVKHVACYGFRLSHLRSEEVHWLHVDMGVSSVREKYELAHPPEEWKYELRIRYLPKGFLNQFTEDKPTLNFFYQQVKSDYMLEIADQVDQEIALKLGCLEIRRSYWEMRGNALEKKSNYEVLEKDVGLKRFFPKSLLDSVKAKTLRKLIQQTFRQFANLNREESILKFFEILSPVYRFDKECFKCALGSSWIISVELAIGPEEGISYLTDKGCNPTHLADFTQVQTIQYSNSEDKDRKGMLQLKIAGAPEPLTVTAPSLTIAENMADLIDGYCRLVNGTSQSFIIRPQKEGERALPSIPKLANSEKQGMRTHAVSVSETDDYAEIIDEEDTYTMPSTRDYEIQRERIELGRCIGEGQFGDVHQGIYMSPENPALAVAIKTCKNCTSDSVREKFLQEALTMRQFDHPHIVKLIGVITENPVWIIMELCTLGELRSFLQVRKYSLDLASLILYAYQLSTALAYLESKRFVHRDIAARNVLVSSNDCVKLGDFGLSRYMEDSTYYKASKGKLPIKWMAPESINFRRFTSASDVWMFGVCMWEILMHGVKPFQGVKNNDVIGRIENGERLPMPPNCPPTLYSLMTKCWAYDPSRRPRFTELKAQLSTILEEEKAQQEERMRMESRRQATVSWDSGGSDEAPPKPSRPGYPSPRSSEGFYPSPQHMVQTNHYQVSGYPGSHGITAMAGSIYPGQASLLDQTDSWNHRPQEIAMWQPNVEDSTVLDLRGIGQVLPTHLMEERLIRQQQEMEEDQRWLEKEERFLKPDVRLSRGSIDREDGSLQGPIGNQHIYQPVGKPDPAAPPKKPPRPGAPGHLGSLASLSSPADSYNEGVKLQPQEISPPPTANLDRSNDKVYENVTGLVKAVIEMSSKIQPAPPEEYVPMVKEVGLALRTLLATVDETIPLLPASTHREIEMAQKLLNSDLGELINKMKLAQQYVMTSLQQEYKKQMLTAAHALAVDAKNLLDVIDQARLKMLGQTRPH
For assay [14], the system named is Fibrinogen (Alexa647-labelled). Briefly: Alexa647-fibrinogen binding to printed small molecules – biochemical, small-molecule microarray, 635/667 nm fluorescence, artefact control for SMM control-protein annotation, profiling panel (AID 1131).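 Note: z-score merges 667 nm fluorescence with per-spot signal-to-noise over triplicate slides.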 The settings on record: fibrinogen-A647 binding fluorescence, higher = more signal.
Assay [15] has as its target Follistatin (Homo sapiens) (UniProt P19883). Briefly: FST protein binding to printed compounds – biochemical, small-molecule microarray, 635/667 nm fluorescence, primary screen (AID 1132). The settings on record: 635 nm fluorescence, higher = more signal.
The target in assay [16] is Fibroblast growth factor 2 (Homo sapiens) (UniProt P09038). Kind of assay: basic fibroblast growth factor binding to printed compounds – biochemical, small-molecule microarray, 635/667 nm fluorescence, primary screen (AID 1133). Conditions: FGF2, fluorescence 635/667, higher = more signal.
Sequence of Fibroblast growth factor 2 (Homo sapiens) (P09038 whole entry, looked up): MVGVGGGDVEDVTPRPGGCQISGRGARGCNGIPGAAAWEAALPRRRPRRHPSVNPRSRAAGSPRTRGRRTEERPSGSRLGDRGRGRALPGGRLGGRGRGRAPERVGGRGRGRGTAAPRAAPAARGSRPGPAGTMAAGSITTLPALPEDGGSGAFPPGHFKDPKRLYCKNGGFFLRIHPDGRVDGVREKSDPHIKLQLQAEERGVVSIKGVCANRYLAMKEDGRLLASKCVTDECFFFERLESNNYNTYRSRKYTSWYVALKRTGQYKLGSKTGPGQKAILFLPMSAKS
The nature of assay [17]: JC-1 mitochondrial potential readout, lung cancer cells – cell-based, A549, JC-1 fluorescence, basal, 24 h, 100 nL, profiling panel (AID 1138).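 Note: A549 lung adenocarcinoma cells under basal conditions with no added stimulus; test concentration not given here.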 Conditions: higher = more signal.
Assay [18] relates to Lefty1. Briefly: Lefty1 protein binding to printed compounds – biochemical, small-molecule microarray, 635/667 nm fluorescence, primary screen (AID 1139). The settings on record: fluorescence 635/667, higher = more signal.
For assay [19], the system named is wheat germ agglutinin (Triticum aestivum), Alexa647-labelled. Briefly: Alexa647-WGA lectin binding to printed small molecules – biochemical, small-molecule microarray, 635/667 nm fluorescence, artefact control for SMM control-protein annotation, profiling panel (AID 1140).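 Note: score merges 667 nm feature emission with signal to noise over triplicate slides.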 Conditions: WGA-A647 binding, 635 nm fluorescence, higher = more signal.
In assay [20] the target is Luciferin 4-monooxygenase (Photinus pyralis) (UniProt P08659). Kind of assay: inhibition of purified Photinus pyralis luciferase – biochemical, luminescence, purified enzyme, 2006 set, primary screen (AID 1141).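 Note: cell-free assay with purified firefly luciferase at 100 ng per well in PBS; test concentration not given here.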 The settings on record: purified firefly luciferase, SteadyGlo luminescence, 30 min; higher = more signal, called active from +8 up or from −8 down.
Sequence of Luciferin 4-monooxygenase (Photinus pyralis) (P08659 whole entry, looked up): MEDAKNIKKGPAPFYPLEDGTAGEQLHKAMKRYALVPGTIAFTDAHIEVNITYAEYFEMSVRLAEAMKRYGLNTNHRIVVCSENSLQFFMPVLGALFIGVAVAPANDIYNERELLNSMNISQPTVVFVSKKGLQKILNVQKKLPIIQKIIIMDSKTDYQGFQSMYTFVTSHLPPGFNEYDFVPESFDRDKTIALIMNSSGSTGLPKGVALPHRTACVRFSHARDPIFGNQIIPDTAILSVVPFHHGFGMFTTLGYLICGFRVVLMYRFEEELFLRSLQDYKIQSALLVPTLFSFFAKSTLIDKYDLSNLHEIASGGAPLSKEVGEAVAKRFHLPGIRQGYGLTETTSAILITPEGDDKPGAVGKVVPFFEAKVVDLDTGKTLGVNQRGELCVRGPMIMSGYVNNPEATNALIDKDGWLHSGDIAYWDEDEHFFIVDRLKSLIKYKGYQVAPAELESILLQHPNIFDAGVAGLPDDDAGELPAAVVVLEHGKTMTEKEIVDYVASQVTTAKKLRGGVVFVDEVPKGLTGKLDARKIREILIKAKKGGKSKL

Sequence of Follistatin (Homo sapiens) (P19883 whole entry, looked up): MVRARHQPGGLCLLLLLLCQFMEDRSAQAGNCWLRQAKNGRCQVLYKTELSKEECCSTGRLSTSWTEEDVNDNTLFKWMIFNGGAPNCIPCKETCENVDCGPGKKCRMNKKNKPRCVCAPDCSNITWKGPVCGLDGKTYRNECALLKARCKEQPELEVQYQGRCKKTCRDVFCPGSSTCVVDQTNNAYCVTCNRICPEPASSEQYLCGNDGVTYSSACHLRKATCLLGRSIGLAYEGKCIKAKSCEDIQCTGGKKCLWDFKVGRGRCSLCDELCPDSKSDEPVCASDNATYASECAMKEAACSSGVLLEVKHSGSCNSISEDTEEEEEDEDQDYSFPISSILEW
Sequence of Concanavalin-A (Canavalia ensiformis) (P02866 whole entry, looked up): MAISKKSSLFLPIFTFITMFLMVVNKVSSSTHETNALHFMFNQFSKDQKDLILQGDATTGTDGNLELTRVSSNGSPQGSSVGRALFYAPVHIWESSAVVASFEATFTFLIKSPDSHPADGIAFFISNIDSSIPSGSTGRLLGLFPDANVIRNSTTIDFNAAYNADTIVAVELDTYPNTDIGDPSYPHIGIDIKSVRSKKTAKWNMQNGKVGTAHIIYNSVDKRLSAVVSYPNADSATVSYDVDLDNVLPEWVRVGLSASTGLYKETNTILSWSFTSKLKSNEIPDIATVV
Sequence of Albumin (Bos taurus) (P02769 whole entry, looked up): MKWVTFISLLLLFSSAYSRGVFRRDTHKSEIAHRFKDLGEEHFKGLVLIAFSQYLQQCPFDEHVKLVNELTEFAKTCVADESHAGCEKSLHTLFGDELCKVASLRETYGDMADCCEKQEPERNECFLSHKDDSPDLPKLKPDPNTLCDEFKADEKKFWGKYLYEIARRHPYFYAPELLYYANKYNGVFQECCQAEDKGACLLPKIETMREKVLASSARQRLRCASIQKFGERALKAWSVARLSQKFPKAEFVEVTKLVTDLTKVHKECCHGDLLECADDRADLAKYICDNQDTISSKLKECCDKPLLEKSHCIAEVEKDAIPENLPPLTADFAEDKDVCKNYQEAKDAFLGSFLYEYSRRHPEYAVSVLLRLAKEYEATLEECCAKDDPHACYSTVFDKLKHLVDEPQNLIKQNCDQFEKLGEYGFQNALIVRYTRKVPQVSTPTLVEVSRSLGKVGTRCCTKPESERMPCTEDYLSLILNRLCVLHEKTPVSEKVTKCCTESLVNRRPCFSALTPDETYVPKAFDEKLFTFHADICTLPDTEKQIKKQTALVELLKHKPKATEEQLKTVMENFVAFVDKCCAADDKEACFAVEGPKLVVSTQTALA

As for `CO[C@H]1O[C@H](CO)[C@@H](OC(=O)Nc2ccc(Oc3ccccc3)cc2)[C@H](OC(=O)Nc2ccccc2-c2ccccc2)[C@H]1OC(=O)Nc1ccccc1-c1ccccc1`, the composite z-score in assay [1] was 0.892; in [3], 0.289; in [4] it was -0.0519; in assay [5] it was 0.442; in [6], 2.68; in [7] it was 1.26. Further, the composite z-score was 1.31 in assay [8]; 0.203 in assay [9]; 1.18 in [10]; 2.31 in assay [11]; 1.24 in [12]; 1.62 in [13]. Also, the composite z-score was found to be 0.98 in assay [14]; 0.95 in assay [15]; 0.938 in [16]; 0.62 in [18]; 1.38 in assay [19]. In assay [2], the composite Z-score is -0.0478 (inactive). The z-score was -1.28 in assay [17] and -1.02 (inactive) in [20].

In the case of `CC(C)[Si]1(C(C)C)O[C@@H](c2ccccc2)c2cc(C3CC3)nc(-c3ccc(Oc4ccccc4)cc3)c21`, the composite z-score in assay [1] is -1.01; in [3], -0.157; in assay [4] it was -0.125; in assay [5], -0.289; in assay [6], -0.346; in assay [7], -0.0034. Moreover, the composite z-score in [8] is -0.906; in assay [9], -0.408; in assay [10], -1.27; in assay [11], -1.14; in assay [12], -0.889; in [13], -0.323. For the same molecule, the composite z-score in [14] is -0.812; in assay [15], -0.591; in assay [16], -0.192; in assay [18] it was -0.315; in assay [19] it was -1.33. For the same molecule, the composite Z-score in [2] was -0.233 (inactive). Besides, the z-score was 1.55 in assay [17] and -0.626 (inactive) in [20].

For `C[C@H]1COC(=O)[C@H](Cc2ccccc2)NC(=O)[C@@H](C)COC(=O)[C@H](Cc2ccccc2)NC1=O`, the composite z-score in assay [1] was 0.732; in [3], -0.0377; in assay [4], -0.0967; in assay [5] it was 0.447; in assay [6], 0.612; in [7], 0.275. The composite z-score in assay [8] was 1.27; in assay [9], 0.845; in [10], 0.892; in assay [11], 1.46; in [12], 1.12; in assay [13], 0.327. Besides, the composite z-score in assay [14] was 0.194; in assay [15] it was 0.593; in assay [16] it was 0.635; in assay [18] it was 1.03; in assay [19] it was 0.523. For the same molecule, the composite Z-score in assay [2] was 0.0705 (inactive). The figures for the z-score in [17] and in [20] were 1.04 and -0.443 (inactive), respectively.

Regarding `C=C(COC)/C(=C/C[C@@H](OC(C)=O)c1cccc(OCCO)c1)c1cc(C(=O)OC)ccc1OC`, the composite z-score in assay [1] was -0.458; in assay [3], -0.0729; in assay [4], -0.125; in assay [5], 0.402; in [6] it was -0.194; in assay [7], -0.315. Also, the composite z-score was 0.539 in assay [8]; -0.458 in assay [9]; -0.937 in assay [10]; -1.25 in assay [11]; 0.0995 in [12]; -0.453 in assay [13]. In addition, the composite z-score in [14] is -1.09; in [15], 0.954; in assay [16], 0.202; in assay [18], 0.499; in assay [19] it was -1.12. Further, the composite Z-score in assay [2] was -0.574 (inactive). Also, the z-score in assay [17] was 1.37; in [20], -2.09 (inactive).

For the origin of these results see PubChem BioAssay.
